# Results from PubChem BioAssay AID720522 (National Center for Advancing Translational Sciences (NCATS), 2013).
# Hit rate of the full screen: of about 1,400 compounds, about 60 (4%) were called active. Inconclusive results (about 7%) are left out. Calls follow the shape of the dose curve; as a rule, active = well fitted inhibition curve with a large enough effect; inconclusive = small, poorly fitted or top-dose-only effect; inactive = flat fitted curve, though single readings scatter. Not all results are given here.
# Target: Luciferin 4-monooxygenase (Photinus pyralis) (UniProt P08659)
# Experiment: Nrf2 qHTS screen for inhibitors: Purified Fluc Biochemical Counterscreen for Hit Validation; also: nearly all actives have a fitted effect of over 65% in size
# Details: purified firefly luciferase, luminescence inhibition; series mostly up to 57.5 µM; activity change, negative = inhibition: at the top concentration
# Source text: Nrf2 is a transcription factor that maintains cellular redox homoestasis and protects cells from xenobiotics. Nrf2 binds to the antioxidant response element (ARE) to induce gene expression of a broad spectrum of genes that encode for antioxidants. […] Finding a small molecule that act as an inhibitor of Nrf2 function would represent a novel therapeutic target that could lead to improvement in survival of patients undergoing chemo- and/or radio- therapy.
# A biochemical assay in 1536 well format was developed and utilized to remove compounds that inhibit the luciferase reporter (Fluc) rather than the Nrf2 enzyme. Inhibition of this assay = false positive inhibition of Nrf2.
# NIH Chemical Genomics Center [NCGC]
# NIH Molecular Libraries Probe Centers Network [MLPCN]
# Assay Submitter (PI): Shyam Biswal, Johns Hopkins University
# [1] Shibata T., et al., Genetic alteration of Keap1 confers constitutive Nrf2 activation and resistance to chemotherapy in gallbladder cancer. Gastroenterology, 2008.
# [2] Sjoblom T., et al., The consensus coding sequences of human breast and colorectal cancers. Science, 2006.
# Three microliter of substrate solution containing 50mM Tris acetate, 13.3 mM Mg-acetate, 0.01mM ATP, 0.01% Tween, 0.05% BSA and 0.01mM D-Luciferin (Sigma, #L9504) was dispensed into 1536 well white solid bottom assay plate (Greiner Bio, #789173-F). Twenty-three nanoliter of compounds dissolved in DMSO at different concentrations was added to the plate using a Kalypsys 1536-pin tool. Then 1 uL of firefly luciferase reagent containing 50mM Tris-acetate and 0.04uM P. pyralis luciferase (Sigma, #L9506) was added. The final DMSO concentration was maintained at 0.56%. Luminescence signal was acquired using the PerkinElmer Viewlux plate reader after incubation at room temperature for 10 minutes.
# % is scaled to controls: 0 for no effect and ±100 for the full control effect; potency is read from the fitted curve at half-maximal effect.
# Luciferin 4-monooxygenase (Photinus pyralis), sequence (P08659 whole entry, looked up): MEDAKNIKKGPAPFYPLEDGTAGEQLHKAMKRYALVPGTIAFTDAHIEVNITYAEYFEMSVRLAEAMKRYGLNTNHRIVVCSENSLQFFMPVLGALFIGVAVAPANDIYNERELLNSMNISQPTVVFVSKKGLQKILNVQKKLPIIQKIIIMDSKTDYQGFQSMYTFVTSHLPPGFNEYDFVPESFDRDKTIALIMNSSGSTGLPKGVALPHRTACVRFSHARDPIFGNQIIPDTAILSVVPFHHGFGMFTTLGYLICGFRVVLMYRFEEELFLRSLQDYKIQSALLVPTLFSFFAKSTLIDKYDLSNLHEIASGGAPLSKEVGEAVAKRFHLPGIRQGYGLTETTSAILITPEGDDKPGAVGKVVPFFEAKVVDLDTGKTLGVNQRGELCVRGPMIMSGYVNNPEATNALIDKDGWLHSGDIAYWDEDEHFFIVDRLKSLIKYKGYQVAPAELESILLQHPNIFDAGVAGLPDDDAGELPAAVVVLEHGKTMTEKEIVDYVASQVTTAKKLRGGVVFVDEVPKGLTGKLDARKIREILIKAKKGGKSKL
SMILES,"activity change, negative = inhibition",Potency
Cc1ccc(S(=O)(=O)N2CCN(c3ncnc4ccccc34)CC2)cc1,–,inactive
Cc1csc[n+]1CCC1CCCCC1,-0.381% (inactive),–
Cc1ccc(S(=O)(=O)N2C[C@@H]3CCCC[C@@H]3[C@@H](C)[C@H]2c2cn(Cc3ccccc3)c3ccc(F)cc23)cc1,2% (inactive),–
O=C(CN1C(=O)c2ccccc2S1(=O)=O)N1CCc2ccccc21,–,4.26 µM (active)
Cc1c(Cl)cccc1NC(=O)Cn1cc(C(=O)c2cccs2)c2ccccc21,-11.4% (inactive),–
COc1ccc(CCNC(=O)c2ccc(CS(=O)(=O)c3ccc(Br)cc3)o2)cc1OC,-8.22% (inactive),–
CC1(C)CC(N2CCN(C(c3ccccc3)c3ccccc3)CC2)=CC(=[N+]2CCCCC2)C1,-16% (inactive),–
CCOC(=O)c1cnc(-n2nc(C)cc2C)nc1NNc1cc(C)nc(-c2ccccc2)n1,4.06% (inactive),–
Cc1oc2c(F)c(F)c(F)c(F)c2c1S(=O)(=O)Nc1cccc(C(F)(F)F)c1,-1.25% (inactive),–
CC1(C)O[C@@H]2CC3C4C[C@H](F)C5=CC(=O)C=CC5(C)C4C(O)CC3(C)[C@]2(C(=O)CO)O1 (stereo not given in full),-1.87% (inactive),–
Cc1cc(C)cc(NS(=O)(=O)c2ccc(Oc3ncc(C(F)(F)F)cc3Cl)cc2)c1,1.28% (inactive),–
COc1ccc(N2CCN(C(=O)CSCc3nc(-c4ccccc4Cl)oc3C)CC2)cc1,0.323% (inactive),–
Cc1cc(C(=O)NC2CCCc3c2cnn3-c2cccc(C)c2C)c(C)o1 (stereo not given),-15.8% (inactive),–
COCCn1c(SCC(=O)Nc2ccccc2F)nc2c(c1=O)SCC2,-0.508% (inactive),–
COc1ccc(CCNc2cc(N3CCN(C(=O)c4ccccc4OC)CC3)ccc2[N+](=O)[O-])cc1OC,-10.5% (inactive),–
C[n+]1ccc(/C=C/c2c[nH]c3ccccc23)cc1,2.78% (inactive),–
CCC(C)N1C(=O)S/C(=C/c2ccc(Sc3nc4ccccc4[nH]3)o2)C1=O (stereo not given),-3.17% (inactive),–
CC1CCN(S(=O)(=O)c2ccc(NC(=O)C3CC(=O)N(c4ccccc4)C3)cc2)CC1 (stereo not given),-0.62% (inactive),–
Cc1cc(C)c(-c2csc(NC(=O)CCCc3nc4ccccc4c(=O)[nH]3)n2)c(C)c1,1.65% (inactive),–
CC(C)Cn1c(N)c(C(=O)COC(=O)CN2C(=O)C3CC=CCC3C2=O)c(=O)n(C)c1=O (stereo not given),0.523% (inactive),–

SMILES,"activity change, negative = inhibition",Potency
Cn1nccc1C(=O)NC1CCCc2c1cnn2-c1ccc(F)cc1F (stereo not given),2.08% (inactive),–
COc1ccc(CC(=O)Nc2nc(-c3ccc(F)c(F)c3)cs2)cc1OC,-1.67% (inactive),–
CCCCCCCCn1c2c(c(=N)c3c1CCC3)CCCC2,1.69% (inactive),–
CN(C)c1ccc(/C=C/c2sc3ccccc3[n+]2CCCCBr)cc1,2.47% (inactive),–
CCCN(c1ccc(C(C)C)cc1)S(=O)(=O)c1c(C)[nH]c(=O)[nH]c1=O,-1.53% (inactive),–
CC(=O)Nc1ccc(Nc2c3ccccc3nc3ccccc23)cc1,-10.2% (inactive),–
O=C(Nc1ccc(Br)cn1)C1CCN(S(=O)(=O)c2cccs2)CC1,1.61% (inactive),–
CC(=O)OC(C)C[N+](C)(C)C (stereo not given),-2.04% (inactive),–
O=C(CC(O)(C(F)(F)F)C(F)(F)F)Nc1ccc(Cl)c(Cl)c1,1.69% (inactive),–
CCNS(=O)(=O)c1ccc(CCC(=O)N2CCN(c3cc(Cl)ccc3C)CC2)cc1,2.95% (inactive),–
CCCOc1ccc(Cc2c(Cl)nc(SC)nc2NC)cc1,-1.64% (inactive),–
Cc1cccc(N2CCN(C(=O)CCS(=O)(=O)c3ccc4c(c3)NC(=O)C(C)S4)CC2)c1C (stereo not given),2.31% (inactive),–
O=C(Nc1ccncc1)c1c(F)cccc1F,0.655% (inactive),–
CC1CCCN(S(=O)(=O)c2ccc(C(=O)Nc3nnc(-c4ccncc4)o3)cc2)C1 (stereo not given),2.31% (inactive),–
CC(=NNC(=S)N1CCCCCC1)c1ccccn1,–,12 µM (active)
COc1ccc(C(=O)C[n+]2ccc(N)c(C)c2C)cc1,-0.956% (inactive),–
OCCCNc1nccc(-c2cc(Nc3cccc(Cl)c3)ncn2)n1,-22.4% (inactive),–
C=CCC1(CC=C)CCCN1C(=O)c1cc(COc2ccc(-n3cncn3)cc2)on1,0.848% (inactive),–
O=C1C=C(c2ccnc3cc(Cl)ccc23)C[C@@H](c2ccc3c(c2)OCO3)C1,-0.462% (inactive),–
O=C(CSc1nnc2c(n1)[nH]c1ccccc12)NC1CCCCC1,-1.71% (inactive),–

SMILES,"activity change, negative = inhibition",Potency
CCOc1ccc(S(=O)(=O)N2CCCCC2)cc1NC(=O)CN1CCCC1c1cccs1 (stereo not given),-0.627% (inactive),–
COc1cccc(-c2nnc(NC(=O)c3ccc(S(=O)(=O)N(CC(C)C)CC(C)C)cc3)o2)c1,-0.563% (inactive),–
COc1ccc(OC)c(Cc2cnc3nc(N)nc(N)c3c2C)c1,-2.63% (inactive),–
CC(=O)N1CCCc2cc(S(=O)(=O)N3CCCC(C(=O)N4CCN(c5cccc(Cl)c5)CC4)C3)ccc21 (stereo not given),-0.273% (inactive),–
CN(Cc1cccnc1)C(=O)c1cc(COc2ccc3ncccc3c2)on1,-3.7% (inactive),–
O=c1[nH]c(SCc2cccc(F)c2)nc2ccccc12,-12.6% (inactive),–
O=C(OCCOc1ccccc1Cl)c1cc(S(=O)(=O)N2CCCCC2)ccc1N1CCOCC1,2.03% (inactive),–
CNC(=O)c1cccc2nc3ccccc3nc12,1.57% (inactive),–
Cc1nc(N2CCOCC2)c2c(C)c(C(=O)Nc3ccc(C(F)(F)F)cc3)sc2n1,-11.7% (inactive),–
O/N=C(\C[n+]1ccccc1)c1ccc(Br)cc1,-0.184% (inactive),–
CC(=O)N1c2ccc(S(=O)(=O)N3CCCC(C(=O)Nc4cccc(Cl)c4)C3)cc2CC1C (stereo not given),2.21% (inactive),–
CCCOc1ccc(C(=O)Nc2ccc3oc(-c4cccc(Cl)c4Cl)nc3c2)cc1,0.869% (inactive),–
Cc1ccc(NC(=O)C2CC(=O)N(c3ccc4c(c3)OCCO4)C2)cc1S(=O)(=O)N1CCCCCC1 (stereo not given),-12.3% (inactive),–
CC[C@H]1CN2CCc3cc(OC)c(OC)cc3[C@@H]2C[C@@H]1C[C@H]1NCCc2cc(OC)c(OC)cc21,0.375% (inactive),–
CC(=O)N1c2ccc(S(=O)(=O)N3CCCC(C(=O)NCc4ccc(Cl)cc4)C3)cc2CC1C (stereo not given),-0.0313% (inactive),–
Cc1ccc(NS(=O)(=O)c2cccs2)cc1S(=O)(=O)N1CCCCCC1,-0.678% (inactive),–
O=C(CCC(=O)N1CCN(S(=O)(=O)c2ccc(Cl)cc2)CC1)NCc1cccc(C(F)(F)F)c1,2.67% (inactive),–
N#CC(C#N)=CN=c1ccn(Cc2ccc(Cl)cc2Cl)cc1,-2.69% (inactive),–
CCCCNc1nc2c(c(=O)n(C)c(=O)n2C)n1Cc1cccc(OC)c1,2.33% (inactive),–
COc1cccc(-c2nc(CS(=O)(=O)CC(=O)N3CCN(c4cc(C)ccc4C)CC3)c(C)o2)c1,-16.5% (inactive),–
